Values joined by “and” are separate entries in the source; they are usually repeats but may differ in a detail not shown here. Equal entries are not always repeated. Compounds without any hit were thinned out: in the full panel of roughly 79,000, 15% have a hit. More than one record can exist for a structure, and the calls need not agree. Active and inactive are the calls of the source. Cut-off read from the data, not from the text of the source: active = growth inhibition above about 70%; inactive = the rest.
Tests used:
[1] = NCI Yeast Anticancer Drug Screen. Data for the rad50 strain (AID 155);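 note: 0% = growth of vehicle-only cultures of the same strain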; conditions: S. cerevisiae rad50 strain growth inhibition, stronger effect = higher value
Outline: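 DNA repair mutant yeast, compound exposure, growth read-out; inhibition is taken relative to vehicle.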

[2] = NCI Yeast Anticancer Drug Screen. Data for the mec2-1 strain (AID 157); conditions: S. cerevisiae mec2-1 strain, stronger effect = higher value
Outline: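 Yeast mec2-1 mutant treated with compound. Readout: growth inhibition vs vehicle controls.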

[3] = NCI Yeast Anticancer Drug Screen. Data for the sgs1 mgt1 strain (AID 161);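 note: 0% = growth of cultures given vehicle only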; conditions: S. cerevisiae sgs1 mgt1 strain, stronger effect = higher value
Outline: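 Inhibition of yeast growth, normalised to vehicle-treated controls, is reported for a strain bearing genetic alterations in DNA damage repair.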

[4] = NCI Yeast Anticancer Drug Screen. Data for the cln2 rad14 strain (AID 165);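 note: 0% = growth equal to vehicle treated cultures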; conditions: S. cerevisiae cln2 rad14 strain, stronger effect = higher value
Outline: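 cln2 rad14 yeast strain; compound exposure; growth inhibition read vs vehicle controls.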

[5] = NCI Yeast Anticancer Drug Screen. Data for the bub3 strain (AID 167); conditions: S. cerevisiae bub3 mutant strain, stronger effect = higher value
Outline: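 In this screen, a yeast mutant lacking normal mitotic checkpoint function is challenged with compound. Relative growth versus vehicle gives the inhibition value.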

[6] = NCI Yeast Anticancer Drug Screen. Data for the mlh1 rad18 strain (AID 175); conditions: S. cerevisiae mlh1 rad18 strain growth inhibition, stronger effect = higher value
Outline: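 Yeast w/ defined DNA-repair lesions; compound exposure; growth vs vehicle controls → % inhibition.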

[7] = at 5.0 µM (retest, dose inferred, filed as 0.5)
[8] = at 50.0 µM (retest, dose inferred, filed as 5.0)

SMILES	growth inhibition [1, 7]	growth inhibition [1, 8]	growth inhibition ([1]; at 50.0 µM)	growth inhibition [2, 7]	growth inhibition [2, 8]	growth inhibition ([2]; at 50.0 µM)	growth inhibition [3, 7]	growth inhibition [3, 8]	growth inhibition ([3]; at 50.0 µM)	growth inhibition [4, 7]	growth inhibition [4, 8]	growth inhibition ([4]; at 50.0 µM)	growth inhibition [5, 7]	growth inhibition [5, 8]	growth inhibition ([5]; at 50.0 µM)	growth inhibition [6, 7]	growth inhibition [6, 8]	growth inhibition ([6]; at 50.0 µM)
CCCCCCN(CCCCCC)C(=O)C1=C(C)NC(C)=C(C(=O)N(CCCCCC)CCCCCC)C1	1% (inactive)	15% (inactive)	56.4% (inactive)	-16% (inactive)	-3% (inactive)	4.4% (inactive)	-8% (inactive)	-1% (inactive)	85.2% (active)	33% (inactive)	14% (inactive)	0.5% (inactive)	-5% (inactive)	17% (inactive)	34.9% (inactive)	-1% (inactive)	-13% (inactive)	59% (inactive)
CN1CCN(CCCN2c3ccccc3Sc3ccc(C(F)(F)F)cc32)CC1	-13% (inactive) and -1% (inactive)	98% (active) and 94% (active)	98.8% (active) and 83.9% (active)	-9% (inactive) and -29% (inactive)	98% (active) and 70% (active)	99.2% (active) and 83.9% (active)	-7% (inactive) and 0% (inactive)	95% (active) and 73% (active)	99.2% (active) and 84.9% (active)	-31% (inactive) and 3% (inactive)	84% (active) and 78% (active)	98% (active) and 84.7% (active)	-13% (inactive) and -27% (inactive)	98% (active) and 95% (active)	99.2% (active) and 86.2% (active)	-8% (inactive) and -9% (inactive)	99% (active) and 96% (active)	99.6% (active)
Cc1ncc(C[n+]2cccc(CCO)c2C)c(N)n1	4% (inactive) and 16% (inactive)	31% (inactive) and 48% (inactive)	55.7% (inactive) and 46.5% (inactive)	19% (inactive) and 11% (inactive)	60% (inactive) and 49% (inactive)	40.5% (inactive) and 38% (inactive)	-15% (inactive) and 10% (inactive)	62% (inactive) and 68% (inactive)	87.5% (active) and 64% (inactive)	1% (inactive) and 9% (inactive)	24% (inactive) and 18% (inactive)	58.1% (inactive) and 24.5% (inactive)	-4% (inactive) and 5% (inactive)	14% (inactive) and 36% (inactive)	8.65% (inactive) and 29.9% (inactive)	10% (inactive) and 15% (inactive)	63% (inactive) and 48% (inactive)	72% (active) and 71.2% (active)
Fc1cccc(NC(=S)SCc2ccc(Cl)c(Cl)c2)c1	8% (inactive)	94% (active)	98.2% (active)	3% (inactive)	93% (active)	99.2% (active)	6% (inactive)	98% (active)	99% (active)	-7% (inactive)	85% (active)	98.8% (active)	0% (inactive)	95% (active)	98% (active)	4% (inactive)	96% (active)	99% (active)
COC(=O)C1c2cc3c(cc2C(OC2OC(C)C(OC)C(C)(OC)C2OC)CC1(C)O)C(=O)c1c(O)cc2c(c1C3=O)OC1OC2(C)C(O)C([N+](C)(C)[O-])C1O (stereo not drawn)	7% (inactive)	65% (inactive)	70.4% (active)	3% (inactive)	8% (inactive)	61.4% (inactive)	-2% (inactive)	27% (inactive)	65.8% (inactive)	24% (inactive)	39% (inactive)	47.6% (inactive)	-10% (inactive)	31% (inactive)	74.8% (active)	-8% (inactive)	57% (inactive)	54.5% (inactive)
CCCCCCCCCCCCCCCCCCOCC(O)CO (stereo not drawn)	0% (inactive)	-1% (inactive)	45.5% (inactive)	-2% (inactive)	-1% (inactive)	55.6% (inactive)	-1% (inactive)	-1% (inactive)	62.6% (inactive)	-1% (inactive)	-7% (inactive)	34.2% (inactive)	2% (inactive)	-1% (inactive)	64.7% (inactive)	-3% (inactive)	-13% (inactive)	57% (inactive)
C1=C(CN2CCCCC2)COc2ccccc21	9% (inactive)	30% (inactive)	51.4% (inactive)	1% (inactive)	45% (inactive)	22.9% (inactive)	-7% (inactive)	61% (inactive)	46.5% (inactive)	0% (inactive)	28% (inactive)	65% (inactive)	6% (inactive)	44% (inactive)	59.8% (inactive)	20% (inactive)	54% (inactive)	76.7% (active)
CCc1cc2c(cc1C(C)=O)C(C)(C)CCC2	6% (inactive)	95% (active)	98.5% (active)	2% (inactive)	97% (active)	98.7% (active)	14% (inactive)	98% (active)	98.5% (active)	11% (inactive)	97% (active)	93% (active)	-3% (inactive)	96% (active)	98.7% (active)	9% (inactive)	98% (active)	98.7% (active)
O=C1C(CN2CCOCC2)CCCC1CN1CCOCC1 (stereo not drawn)	0% (inactive)	97% (active)	12.2% (inactive) and 1.25% (inactive)	4% (inactive)	98% (active)	35% (inactive) and 33.8% (inactive)	2% (inactive)	96% (active)	10.8% (inactive) and 24.9% (inactive)	3% (inactive)	97% (active)	19.1% (inactive) and -27.2% (inactive)	0% (inactive)	95% (active)	1.05% (inactive) and 69.5% (inactive)	3% (inactive)	97% (active)	26.8% (inactive) and 9.15% (inactive)
O=[N+]([O-])c1cc([N+](=O)[O-])c2ccccc2c1NS(=O)(=O)/C=C/c1ccccc1	5% (inactive)	54% (inactive)	53% (inactive)	8% (inactive)	64% (inactive)	70.7% (active)	16% (inactive)	47% (inactive)	49% (inactive)	10% (inactive)	77% (active)	50.4% (inactive)	2% (inactive)	42% (inactive)	16.3% (inactive)	7% (inactive)	71% (active)	44.5% (inactive)
NC(=O)N/N=C/c1ccc([N+](=O)[O-])o1	2% (inactive)	73% (active)	32% (inactive) and 46.6% (inactive)	2% (inactive)	26% (inactive)	13.8% (inactive) and 8.3% (inactive)	4% (inactive)	34% (inactive)	56.4% (inactive) and 48% (inactive)	0% (inactive)	16% (inactive)	10.1% (inactive) and 26.1% (inactive)	-3% (inactive)	22% (inactive)	10.6% (inactive) and 51.8% (inactive)	5% (inactive)	50% (inactive)	47.3% (inactive) and 71.3% (active)
O=C1C(CN(Cc2ccccc2)Cc2ccccc2)CCCC1CN(Cc1ccccc1)Cc1ccccc1 (stereo not drawn)	4% (inactive)	17% (inactive)	90.6% (active) and -1.45% (inactive)	-3% (inactive)	22% (inactive)	73% (active) and 25.6% (inactive)	4% (inactive)	46% (inactive)	72.7% (active) and 21.9% (inactive)	-20% (inactive)	7% (inactive)	23.6% (inactive) and 67.8% (inactive)	-16% (inactive)	47% (inactive)	83.2% (active) and 21.4% (inactive)	-3% (inactive)	58% (inactive)	80.8% (active) and 14.2% (inactive)
O=C1N(c2ccccc2)C(=O)N1c1ccccc1	-8% (inactive)	-6% (inactive)	1.05% (inactive) and 0.3% (inactive)	-19% (inactive)	-1% (inactive)	25.6% (inactive) and -2.2% (inactive)	-11% (inactive)	3% (inactive)	43.2% (inactive) and -12.2% (inactive)	20% (inactive)	17% (inactive)	0.1% (inactive) and -20.9% (inactive)	14% (inactive)	17% (inactive)	22.1% (inactive) and -12.4% (inactive)	-16% (inactive)	-11% (inactive)	28.6% (inactive) and 2.3% (inactive)
Clc1ccc(CNCCCNCc2ccc(Cl)cc2)cc1	80% (active)	15% (inactive)	27.8% (inactive)	100% (active)	31% (inactive)	23% (inactive)	67% (inactive)	31% (inactive)	50.4% (inactive)	49% (inactive)	13% (inactive)	72% (active)	91% (active)	20% (inactive)	27.3% (inactive)	96% (active)	13% (inactive)	29.9% (inactive)
Cc1cc(N)c(S)cc1C	6% (inactive) and -2% (inactive)	25% (inactive) and 28% (inactive)	65.1% (inactive) and 25.8% (inactive)	-8% (inactive) and 0% (inactive)	25% (inactive) and 31% (inactive)	19.9% (inactive) and 24.2% (inactive)	1% (inactive)	44% (inactive) and 37% (inactive)	21.3% (inactive) and 50.4% (inactive)	-1% (inactive) and -7% (inactive)	2% (inactive) and 7% (inactive)	-50% (inactive) and 30.4% (inactive)	-2% (inactive) and 1% (inactive)	59% (inactive) and 47% (inactive)	42.9% (inactive) and 75.5% (active)	2% (inactive) and -2% (inactive)	70% (active) and 40% (inactive)	59.8% (inactive) and 77% (active)
O=c1[nH]c(=O)n(C2OC(CO)C(O)C2O)cc1F (stereo not drawn)	21% (inactive) and 30% (inactive)	96% (active) and 95% (active)	96.2% (active) and 93% (active)	42% (inactive) and 39% (inactive)	99% (active)	97.3% (active) and 97.8% (active)	65% (inactive) and 80% (active)	98% (active)	97.8% (active) and 96.1% (active)	15% (inactive) and 24% (inactive)	96% (active) and 98% (active)	90.5% (active) and 92.2% (active)	5% (inactive) and -1% (inactive)	98% (active) and 97% (active)	96.3% (active) and 90.2% (active)	24% (inactive) and 6% (inactive)	97% (active) and 96% (active)	94.8% (active) and 92.2% (active)

From PubChem BioAssay (NCI)
